# Compound activity from PubChem BioAssay.
# JMJD2A Tudor inh – JMJD2A Tudor domain (human) inhibition; O75164; AlphaScreen JMJD2A-Tudor / H3K4me3 peptide binding; Potency, µM (doses to about 114 µM), for the others: at the highest dose activity change, negative = inhibition, actives largely listed as inhibitors; 390,000 compounds, 4.4% hits; also: potency is read from the fitted curve at half-maximal effect; % is scaled to controls: 0 for no effect and ±100 for the full control effect; nearly all actives have a fitted effect of over 50% in size
# BAZ2B inh – inhibitors of human BAZ2B bromodomain; 360,000 compounds, 4.4% hits; Q9UIF8; AID 504333; AlphaScreen BAZ2B-H3K14Ac peptide displacement; Potency, µM (highest dose often 114 µM), inactives show at the top dose activity change, negative = inhibition, actives largely listed as inhibitors; also: potency is read from the fitted curve at half-maximal effect; % is scaled to controls: 0 for no effect and ±100 for the full control effect; nearly all actives have a fitted effect of over 60% in size
#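 Compounds, titrated to a top concentration of 110 uM, were incubated 30 min at room temperature with preformed BAZ2B/acetyl-K14 H3 peptide complex (50 nM each). Proximity signal was measured by AlphaScreen after 20 min with beads.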
# PLK1 PBD inh – blocks phosphopeptide binding to human PLK1 polo-box domain. P53350. Plk1 PBD binding of FITC phosphopeptide, fluorescence polarization. Potency, µM, without a hit: max response, negative = inhibition, hits mostly inhibitors. 360,000 compounds, 2.8% hits; also: potency is read from the fitted curve at half-maximal effect; series mostly up to about 57 µM; % is scaled to controls: 0 for no effect and ±100 for the full control effect; nearly all actives have a fitted effect of over 65% in size
# HP1b chromo inh – HP1-beta chromodomain-methylated histone interaction inhibition | P83916 | AlphaScreen HP1-beta / biotin-H3K9me3 peptide binding | Potency, µM (highest dose often 114 µM), without a hit: at the highest dose activity change, negative = inhibition, actives largely listed as inhibitors | 390,000 compounds, 0.56% hits | AID 540317; also: potency is read from the fitted curve at half-maximal effect; nearly all actives have a fitted effect of over 70% in size
# Target sequence (P83916 whole entry, looked up): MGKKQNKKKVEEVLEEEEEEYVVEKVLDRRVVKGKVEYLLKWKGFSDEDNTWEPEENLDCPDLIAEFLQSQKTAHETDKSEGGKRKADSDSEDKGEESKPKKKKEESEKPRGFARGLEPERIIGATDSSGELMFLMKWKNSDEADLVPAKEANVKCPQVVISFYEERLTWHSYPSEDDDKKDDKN
#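 HP1-beta protein (50 nM final) preincubated 30 min at room temperature with biotinylated H3(1-18)K9me3 peptide (50 nM) in PBS pH 7.4, 0.01% Tween-20, then compound added for 30 min. AlphaScreen streptavidin donor/nickel chelate acceptor beads (10 ug/mL final), 30 min dark, luminescence read.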
# PI5P4Ka inh – inhibitors of human PI5P4K alpha | PI5P4Kalpha enzyme, ADP-Glo luminescence, 60 min; active compounds read low | max response, % | 330,000 compounds, 1.2% hits | P48426; active = max response of -50% or lower; inconclusive = between -30% and -50%; inactive = -30% or higher; also: value at the top dose of about 77 µM; % is scaled to controls: 0 for no effect and ±100 for the full control effect
# Target sequence (P48426 whole entry, looked up): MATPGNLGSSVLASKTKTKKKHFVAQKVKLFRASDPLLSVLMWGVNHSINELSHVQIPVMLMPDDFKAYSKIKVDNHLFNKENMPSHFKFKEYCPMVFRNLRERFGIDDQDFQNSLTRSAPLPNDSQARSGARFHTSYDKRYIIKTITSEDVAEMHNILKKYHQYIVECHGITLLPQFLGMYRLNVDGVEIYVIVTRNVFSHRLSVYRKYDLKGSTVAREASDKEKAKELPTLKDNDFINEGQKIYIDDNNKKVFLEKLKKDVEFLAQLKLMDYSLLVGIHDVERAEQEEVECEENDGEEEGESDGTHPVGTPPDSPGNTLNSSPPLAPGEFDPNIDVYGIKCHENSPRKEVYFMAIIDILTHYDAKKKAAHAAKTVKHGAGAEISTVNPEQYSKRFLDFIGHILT
#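 qHTS, 1536-well: enzyme/substrate mix, compound by pin tool, 5 microM ATP final; RT 60 min; ADP-Glo reagents 1 (45 min) then 2 (30 min); luminescence.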
# G9a inh – inhibitors of human histone lysine methyltransferase G9a; Q96KQ7; G9a H3K9 monomethylation, AlphaScreen, 2 h; Potency, µM (highest dose often 102 µM), without a hit: top-dose activity, negative = inhibition, most hits filed as inhibitors; 350,000 compounds, 8.8% hits; also: potency is read from the fitted curve at half-maximal effect; % is scaled to controls: 0 for no effect and ±100 for the full control effect; nearly all actives have a fitted effect of over 75% in size
#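 Signal arises when biotinylated H3K9 peptide, once monomethylated, bridges streptavidin donor and antibody-captured acceptor beads. Enzyme at 20 nM was preincubated 15 min with test compounds; peptide 500 nM and SAM 20 uM then reacted for 2 h.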
# Starred values were filed as active, the others as inactive; u = inconclusive; x = not tested or not shown; [ ] = remark or other dose. This is a sample that favours compounds with a hit; in the whole collection about 12% have one here. Unless noted, calls follow the shape of the dose curve; as a rule, active = well fitted curve in the direction sought with a large enough effect; inconclusive = small, poorly fitted or top-dose-only effect, or another doubt; inactive = no such curve, though single readings can be large; an effect the other way counts as inactive or inconclusive.
SMILES,JMJD2A Tudor inh,BAZ2B inh,PLK1 PBD inh,HP1b chromo inh,PI5P4Ka inh,G9a inh
COc1ccc(CC(=O)Oc2ccc(C)cc2C)cc1,194%,130%,4%,189%,-1,126%[59 µM]
Cc1ccc(-c2nc(S(=O)(=O)c3ccc(C)cc3)c(N3CCOCC3)o2)cc1,79µM*,u,-14%,u,u,4.5µM*
CN(C)c1ccc(C(=O)/C=C/c2ccc(Br)cc2)cc1,-26%,-5%,-7%,40%,0,u
O=C(NC(=S)Nc1ccc(N2CCCCC2)cc1)c1ccc2c(c1)OCCO2,u,10µM*,-1%,u,-1,u
CN[C@@H]1[C@H](O[C@@H]2O[C@H](C)[C@@](O)(CO)[C@H]2O[C@H]2[C@H](O)[C@H](O)[C@H](N=C(N)N)[C@@H](O)[C@@H]2N=C(N)N)O[C@@H](CO)[C@H](O)[C@H]1O,x,x,x,x,x,10µM*
COc1ccc(-c2nc(CN3CCC(C(=O)NCCCN4CCN(c5ccccc5F)CC4)CC3)c(C)o2)cc1OC,-23%,u,x,23%,x,-30%[59 µM]
CC1CN(C(=O)COC(=O)CSc2ccc([N+](=O)[O-])cc2)CC(C)O1 (centres undefined),-14%,-2%,17µM*,-1%,-19,u
Cn1c(=O)n(C)c2cc(/C=N/NC(N)=S)ccc21,-10%[57.1 µM],-37%,-27%,-9%,-11,20µM*
CCC(=O)N1CCc2cc(Br)cc(S(=O)(=O)CCC(=O)N(CC)Cc3ccccc3)c21,-15%,1%,x,19%,x,-4%[59 µM]
OC(CNCc1ccco1)Cn1c2ccccc2c2ccccc21 (centres undefined),u,u,0%,-9%,9,50µM*
CC(C)c1nn2c(=O)cc(COC(=O)CNC(=O)c3ccccc3Cl)nc2s1,-10%,-8%,x,18%,x,14%[59 µM]
COc1ccc(Nc2c(-c3ccc(C)o3)nc3cc(C)ccn23)cc1,u,u,x,-14%,x,16µM*
Cc1ccc(-n2c(-c3ccncc3)nnc2-c2cccs2)cc1,29%,x,-4%,21%,1,x
COc1ccc(NC(=O)CN2CCC(C)CC2)cc1,-6%,-2%,-1%,22%,x,-6%[59 µM]
Cc1ccc(C)c(N2CCN(CCCc3ccccc3)CC2)c1,-13%,-5%,-12%,49%,10,-14%
O=C(NNC(=S)NCc1ccccc1)c1cccc([N+](=O)[O-])c1,-28%,-20%,-17%,20%,9,-42%
CC(=O)N1CCCC1c1nc2ccccc2n1Cc1ccccc1C (centres undefined),-30%,-27%,x,20%,x,u
O=C(CN1CCN(Cc2ccc(F)cc2Cl)S1(=O)=O)Nc1ccc(F)cc1,7%,0%,x,82%,x,-2%[59 µM]
Cc1cc(C)n2c(Nc3ccc4c(c3)OCCO4)c(-c3ccc(C)o3)nc2n1,-35%,u,0%,0%,-4,50µM*
N=C(N)c1ccc(N=Nc2c(O)ccc3c2[nH]c2ccccc23)cc1,56µM*,x,-8%,71µM*,-71*,x
O=C(NNC(=S)NC(=O)c1ccc(Br)cc1)c1cccc([N+](=O)[O-])c1,-25%,7%,27µM*,20%,-28,35µM*
COC(=O)c1cccnc1NC(=S)NC1CCCCC1,-25%,9%,-12%,38%,10,14µM*
COCCNC(=O)C(c1ccc(C)o1)N(CCOC)C(=O)Cn1nnc2ccccc21 (centres undefined),-12%,-19%,27µM*,-10%,-4,-6%
O=C(CC1C(=O)NCCN1Cc1cccc(Oc2ccccc2)c1)NCCc1ccccn1 (centres undefined),-30%,-4%,-26%,28%,1,22µM*
C=CCNc1oc(-c2ccc(-c3ccccc3)cc2)nc1C#N,79µM*,x,x,18%,x,x
SMILES,JMJD2A Tudor inh,BAZ2B inh,PLK1 PBD inh,HP1b chromo inh,PI5P4Ka inh,G9a inh
CN1CCN(CCCNC(=O)c2ccc(Cn3c(=S)[nH]c4ccc(Br)cc4c3=O)cc2)CC1,u,u,-20%,9%,0,32µM*
CCSc1nc2sc3c(c2c(=O)[nH]1)CC(C)(CC)OC3 (centres undefined),-3%,4%,-13%,47%,x,107%[59 µM]
Cc1ccc(-c2cc(NC=O)c3ncc(-c4cccc(C(=O)N(C)C)c4)n3c2)cc1,x,x,-24%,x,u,x
O=C(NCC(=O)N(Cc1ccccc1)C(C(=O)NC1CCCC1)c1ccncc1)c1ccco1 (centres undefined),-5%,10%,-5%,35%,-5,10µM*
COc1ccc(-n2nc(C(=O)Nc3cc(C)ccn3)c3c4ccccc4n(C)c3c2=O)cc1Cl,-9%,x,x,23%,x,-28%[59 µM]
O=C(NCCN1CCC(n2c(=O)[nH]c3ccccc32)CC1)c1cccnc1Cl,x,x,-2%,x,-6,x
Cc1c(Cl)cccc1-n1c(CCC(=O)O)ccc1-c1cccs1,-34%,-33%,x,4%,x,u
O=[N+]([O-])c1cccc2ccc(/C=C/c3ccc(F)cc3)nc12,u,u,-8%,-16%,12,13µM*
CC(C)C[C@@H](CNCC(=O)[C@H](CC(C)C)NC(=O)c1[nH]cnc1C(=O)N[C@H](CN)CC(C)C)NC(=O)c1nc[nH]c1C(=O)N[C@@H](CC(=O)O)C(=O)O,79µM*,x,-13%,38%,-12,x
CCN1C(=O)/C(=C\c2ccncc2)SC1=Nc1ccc(C)c(C)c1,50µM*,32µM*,-1%,u,10,u
CN(C)C(=O)c1ccc(-c2nnc(OCc3nc4ccccc4n3C)c3ccccc23)cc1,-8%[11.4 µM],x,-23%,14%,-5,x
Cc1[nH]n(-c2ccccc2)c(=O)c1N=Nc1ccc2c(c1)OCCO2,22µM*,6.3µM*,0%,u,16,7.1µM*
COc1ccc2c(c1)CC/C(=C/c1ccncc1)C2=O,-15%,-31%,-14%,13%,3,6%[59 µM]
Cc1cc(C)cc(NC(=S)NN)c1,-28%,-21%,-15%,-11%,-10,10µM*
Cc1c[n+](CC(=O)c2ccccc2)c(C)cn1,-24%,-8%,-6%,34%,9,x
Cc1ccc(OC2CCN(C(=O)[C@H]3O[C@@H](n4ccc(=O)[nH]c4=O)[C@H](O)[C@@H]3O)CC2)cc1,x,x,-3%,x,-11,x
Cc1cccc(C)c1NC(=O)C(C)Sc1nnc(C)n1CC1CCCO1 (centres undefined),-11%,-6%,-3%,30%,0,16%
COc1cc(/C=C(\C#N)C(=O)Nc2ccccc2C(=O)O)cc(Cl)c1OC,-20%,-13%,21µM*,1%,-14,-46%
CCO[C@H]1OC(C(N)=O)=C[C@@H](C(C)(C)C)[C@@H]1CCCO,-7%,x,-13%,35%,-3,x
S=c1[nH]c2nc(Cl)c(Cl)nc2[nH]1,x,x,-21%,x,u,x
